# Measured values as given in PubChem BioAssay AID686970 (National Center for Advancing Translational Sciences (NCATS), 2013).
# The whole screen tested about 360,000 compounds, of which about 6,000 (1.7%) were called active. About 8% were inconclusive and are not listed. For the sample, actives were picked, then their nearest neighbours and some compounds at random. A number with no mark means an inactive call. The call rests on the fitted dose curve; in most records, active means well fitted cell-killing curve with a large enough effect; inconclusive means small, poorly fitted or top-dose-only effect, or effect the other way; inactive means flat fitted curve, though single readings scatter.
# Experiment: qHTS for induction of synthetic lethality in tumor cells producing 2HG: qHTS for the HT-1080-NT fibrosarcoma cell line; further: nearly all actives have a fitted effect of over 55% in size
# Conditions: HT-1080-NT fibrosarcoma viability, CellTiter-Glo ATP luminescence, 48 h; series mostly up to 46.1 µM; activity, negative = less viability: at the top concentration
# From the text: Unbiased genomic sequencing for 22 glioma genomes found recurrent mutation of IDH1 on chromosome 2q33, a gene encoding the cytosolic isoform of IDH1 associated with the tricarboxylic acid cycle (TCA) that catalyzes the oxidative decarboxylation of isocitrate, yielding alpha-ketoglutarate and CO2 via NADP+ to NADPH conversion. Subsequent studies confirmed the recurrent IDH mutations in up to 70% of secondary gliomas and in 10% of AML cases. In addition, the somatic mutation of cancer-associated IDH1 is a point mutation resulting in various amino-acid substituents at Arginine132 (IDH1 R132), a key residue found in the enzyme's active site that when mutated, results in the loss-of-function in metabolizing isocitrate but confers a gain-of-function to produce the oncometabolite 2-hydroxyglutarate (2HG). This in effect defines IDH1 as an oncogene and provides an extraordinary opportunity to discover chemical probes against mutant IDH1 that may translate into much needed new therapies for glioma and AML patients.
# This assay aims to perform a synthetic lethal screen for chemical probes specific for 2HG-producing tumor cells using matched paired cell lines (1) HT-1080-NT fibrosarcoma cell line that overproduces 2HG and (2) HT-1080-IDH1KD cell line which has IDH1 expression knocked-down. Desirable compounds are toxic to the NT fibrosarcoma cells but not to the IDH1KD cell line. The data in this AID corresponds to the results of the qHTS against the HT-1080-NT fibrosarcoma cell line.
# [1] Dang L, Jin S, Su SM. IDH mutations in glioma and acute myeloid leukemia. Trends of Mol Med. 2010; 16(9): 387-97.
# [2] Dang L et al. Cancer-associated IDH1 mutations produce 2-hydroxyglutarate. Nature. 2010; 465(7300):966.
# NIH Molecular Libraries Probe Production Centers Network [MLPCN]
# NIH Chemical Genomics Center [NCGC]
# Assay Submitter (PI): Lenny Dang Ph.D., Agios Pharmaceuticals
# Suspensions of trypsinized HT-1080-NT cells were dispensed into white, tissue culture-treated, solid 1536-well plates at 5uL/well (750 cells/well final concentration) in RPMI medium supplemented with 5% FBS. Plates were incubated at 37 degrees C for 2 hours, after which 23 nL of compounds or DMSO were delivered to each well using a pin tool. Plates were then incubated at 37 degrees C for an additional 48 hours. CellTiter-Glo viability reagent (Promega) was dispensed into wells (2.5uL/well) and incubated at room temperature for 10 minutes. The plates were measured on a PerkinElmer ViewLux plate reader for luminescent signal (clear filter, 1 sec exp). DMSO-treated control wells and media-only (no cells) control wells were used to normalize %Activity of identified toxic compounds; DMSO-treated wells corresponded to 0%Activity (100% viability), while media-only controls were used to normalize 100%Activity (0% viability).
# Concentration-response curves were fitted to the signals arising from the resulting luminescence. The concentration-effect curves were then classified based on curve quality (r2), response magnitude and degree of measured activity, and compounds were subsequently categorized based on their curve class.
# Potency means the concentration at half of the fitted maximal effect.
Structure (SMILES),"activity, negative = less viability",Potency
CCC(C)NC(=O)c1ccc(N2CCC3(CC2)OCCO3)c([N+](=O)[O-])c1 (configuration not stated),0.381%,–
CCCCC(=O)Nc1ccc(C(=O)Nc2cc(C(F)(F)F)ccc2Cl)cc1,–,16.4 µM (active)
Cc1ccc(-c2nc3c(C)cc(Br)cn3c2Cc2ccccc2)cc1,17.6%,–
CCc1ccc2nc(N(CCCN(C)C)C(=O)c3ccc4c(c3)OCCO4)sc2c1,–,20.6 µM (active)
COc1ccc(C2NC(=O)c3ccccc3N2)cc1 (configuration not stated),-20.1%,–
Cc1ccc(NC(=O)Cn2nnc(C(=O)NCc3ccco3)c2N)c(C)c1,–,20.6 µM (active)
Cc1ccc(S(=O)(=O)N[C@H](CO)C(C)C)cc1,18.5%,–
CCc1nnc(NC(=O)C2CCCN2S(=O)(=O)c2ccccc2)s1 (configuration not stated),-5.38%,–
CCc1noc(C)c1C(=O)OCC(=O)c1ccc(NC(=O)CC(C)C)cc1,1.43%,–
C[C@@H](NC(=O)OC(C)(C)C)c1nnc(S(=O)(=O)Cc2ccccc2)o1,–,16.4 µM (active)
CC1(Cc2ccccc2C#N)C(=O)Nc2ccc(-c3ccc4[nH]ccc4c3)cc21 (configuration not stated),–,7.31 µM (active)
CCc1oc(-c2ccc(OC)cc2)c(C(=O)OCCCCCO)c1C(C)OCCO (configuration not stated),-8.86%,–
N#Cc1cccc(NC(=O)COC(=O)c2ccccc2C(=O)c2ccc(Cl)c([N+](=O)[O-])c2)c1,–,7.31 µM (active)
COc1ccc(-c2ccc(Nc3ccc(S(=O)(=O)N4CCCC4)cc3)nn2)cc1OC,–,11.2 µM (active)
CC1(C)NC(=O)N(CC(=O)Nc2ccc(-c3ccccc3)cc2)C1=O,13.6%,–
CCOC(=O)c1c(NC(=O)COC(=O)c2ccc(S(=O)(=O)C(F)F)cc2)sc(C(=O)N(C)C)c1C,8.55%,–
COc1ccccc1CNC(=O)c1cc(-c2cc(F)ccc2OC)n[nH]1,-1.62%,–
COc1cc(OC)cc(C(=O)N[C@H](C(=O)NNC(=O)c2ccc(Br)cc2)C(C)C)c1,-0.305%,–
NC(c1csc(NC(=O)Nc2cccc(C(F)(F)F)c2)n1)C1CCCCC1 (configuration not stated),–,8.2 µM (active)
CN1CN(C)c2ccc([N+](=O)[O-])c3cccc1c23,-4.95%,–
Clc1ccccc1Nc1nc(NCc2cccs2)nc2ccsc12,6.31%,–
COc1ccc(NC(=O)CSc2nnnn2-c2cccc(OC)c2)cc1,8.68%,–
O=C(c1cc2cc(F)ccc2[nH]1)N1CCN(c2ccc(F)cc2)CC1,3.63%,–
Cc1cccc(C)c1NC(=O)C(c1cccc(F)c1)N1CCN(C)CC1 (configuration not stated),5.7%,–
COC(=O)c1ccc2nc(-c3cccc(Br)c3)c(Cc3ccc(OC)cc3C)n2c1,-1.34%,–
CCOC(=O)C1(C)CCCN(C(=O)c2ccc(N(C)C)cc2)C1 (configuration not stated),24.7%,–

Structure (SMILES),"activity, negative = less viability",Potency
O=C(Nc1ccc(Cl)cc1)c1csc([C@@H]2O[C@H](CO)[C@H](O)[C@H](O)[C@H]2O)n1,5.67%,–
CC(C)[C@H](NC(=O)c1ccccc1F)C(=O)Nc1cccc(S(=O)(=O)N2CCOCC2)c1,1.57%,–
COc1cc(CCN=Cc2ccccc2O)c([N+](=O)[O-])cc1OC,20.1%,–
O=C(COC(=O)c1cncc(Br)c1)Nc1ccc(S(=O)(=O)N2CCOCC2)cc1,-2.37%,–
CCOc1ccc(CCN2C(=O)C(=O)N([C@@H](CC(C)C)CN3CCC[C@H]3CN3C(=O)C(=O)NC[C@@H]3Cc3ccccc3)C[C@@H]2CC(C)C)cc1,11.6%,–
Cn1c(=N)n(CC(O)c2cccs2)c2ccccc21 (configuration not stated),0.74%,–
CC1(C(=O)Nc2ccc3c(c2)OCCO3)CSCC(=O)N1CCOc1ccccc1 (configuration not stated),-1.2%,–
Cc1cccc(NC(=O)COC(=O)c2ccccc2OCc2cccc(Br)c2)c1,-2.81%,–
CCc1nc2c(OCCc3cccc(OC)c3)cccn2c1N(C)C(=O)c1ccc(C)cc1,-2.42%,–
COc1ccc(Nc2cc(Sc3ccc(OC)cc3)ncn2)cc1,-15.5%,–
COc1ccc(NC(=O)CN(C)C(=O)c2ccc(COc3ccccc3)o2)cc1,6%,–
CC(=O)Oc1ccc(Cn2c(C)c(C(=O)NCc3ccc(C#N)cc3)sc2=O)cc1,-29.4%,–
CN1CCN(CCCCOc2cccc3ccccc23)CC1,-3.37%,–
COC(=O)[C@]12CCCCC=C1N(CCC1=CCCCC1)C(=O)[C@H](CC(=O)N1CCSCC1)C2,-10.5%,–
Cc1cc(C)nc(N(C#N)CC(=O)Nc2ccccc2)n1,-1.01%,–
O=C(OC1CC2CC1[C@H]1CCCCN1C2=O)N1CCOCC1 (some centres not stated),16%,–
C[C@H](O)[C@@H]1C(=O)N2CCc3c([nH]c4ccccc34)[C@@H]2C[C@@H]1N(C)C(=O)Nc1ccc(F)cc1,-4.19%,–
COc1cc(C=C(OC(C)=O)c2ccc3c(c2)OCO3)cc(OC)c1OC,-12.3%,–
Cc1ccccc1CN1C(=O)CSCC1(C)C(=O)Nc1c(C)cccc1C (configuration not stated),9.72%,–
COc1cccc(-n2c(SCC(=O)NC3CCCCC3)nc3n[nH]c(C)c3c2=N)c1,–,14.6 µM (active)
CCC(C)N(C(=O)CSc1nnnn1-c1ccccc1OC)C1CCS(=O)(=O)C1 (configuration not stated),-3.07% [at 9.24 µM],–
COc1ccc(CNS(=O)(=O)c2ccc(-c3cnc(C4CC4)o3)cc2)cc1,-19.8%,–
Cc1[nH]c(=O)c(C(=O)/C=C/c2ccccc2)c2c1CCCC2,–,7.08 µM (active)
Cc1ccc(Cc2c(-c3ccco3)nc3ccc(Cl)cn23)cc1,–,23.1 µM (active)
Cc1cc(C)c(NC(=O)c2oc3ccccc3c2COc2ccccc2)c(C)c1,-3.26%,–
CCCCC[C@H](C)N1C[C@@H](COCc2ccccc2)Oc2cc(N3CCC[C@@H]3CO)ccc2S1(=O)=O,2.67%,–
